According to PubChem BioAssay AID652065 (The Scripps Research Institute Molecular Screening Center, 2013):
In all, about 4,300 compounds went through this assay and about 3,000 (70%) were called active. So high a share suggests a set chosen from earlier hits. The list is a sample of the results. A number with no mark means an inactive call.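 The calls were made as follows: active = inhibition above a per-plate cutoff, the mean inhibition of sample wells plus 3 SD (cut at about 35% in these data); inactive = the rest.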

Experiment: small molecules binding CAG repeat RNA – biochemical, fluorescence, confirmation (AID 652065);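 also: loss of TO-PRO-1 fluorescence as compound displaces dye from 1x1 AA loop RNA; 0% = DMSO only wells and 100% = 100 µM mitoxantrone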
Conditions: r(CAG) RNA repeat, TO-PRO-1 dye displacement fluorescence; at 3 µM; hits give high values

SMILES	inhibition
COc1ccc2c(c1)[C@@]13CCCCC1[C@@H](C2)NCC3 (some centres not stated)	-0.72%
CC/C(=N\NC(=O)c1ccccc1O)c1c(O)n(Cc2ccccc2)c(=O)[nH]c1=O	75.3% (active)
O=C1NC(=O)N(Cc2ccco2)C(=O)/C1=C\c1ccc(-c2ccc(F)cc2)o1	20.4%
COc1cccc(N2C(=O)NC(=O)/C(=C\c3ccc([N+](=O)[O-])s3)C2=O)c1	48% (active)
O=C1CC(=O)N(Cc2ccccc2)C(=O)N1CCCCCCN1C(=O)CC(=O)N(Cc2ccccc2)C1=O	54.7% (active)
O=C1NC(=O)N(c2ccccc2)C(=O)/C1=C/c1ccc([N+](=O)[O-])s1	61.7% (active)
COc1ccc(N2C(=O)/C(=C/c3ccco3)C(=O)NC2=S)cc1	87% (active)
